Screening data as filed in PubChem.
Rows were chosen to be rich in hits. Some 9% of all compounds tested hit in one or more screens of this group.
ALDH1A1 block: qHTS Assay for Inhibitors of Aldehyde Dehydrogenase 1 (ALDH1A1); Purified ALDH1A1, NADH fluorescence, propionaldehyde substrate; AID 1030, 2008; actives 7.3% (n = 220,000); Potency, µM (titrated, usually from 75.3 µM), usual class: inhibitors; Aldehyde dehydrogenase 1A1 (Homo sapiens), P00352; active = well fitted inhibition curve with a large enough effect, not every such curve was filed as active; inconclusive = small, poorly fitted or top-dose-only effect, or another doubt; inactive = no such curve, though single readings can be large or run the other way
HTT ATP protect: qHTS Multiplex Assay to Identify Dual Action Probes in a Cell Model of Huntington: Cytoprotection (ATP). PC12 HTT-Q103 induced, cytoprotection, ATP luminescence, 40 h. Potency, µM (top dose mostly 56.4 µM), hits mostly activators. actives 0.14% (n = 230,000); also: nearly all actives have a fitted effect of over 45% in size
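Stable PC12 Q103-GFP cells in serum-supplemented, phenol red-free DMEM; induction by tebufenozide at 100 nM final; compound dose series; cell viability quantified luminescently from ATP.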
HPGD inh: qHTS Assay for Inhibitors of HPGD (15-Hydroxyprostaglandin Dehydrogenase) | actives 4.3% (n = 150,000) | Potency, µM, actives largely listed as inhibitors | AID 894, 2007 | purified HPGD, NADH fluorescence kinetic, PGE2 substrate | 15-hydroxyprostaglandin dehydrogenase [NAD(+)] (Homo sapiens), P15428; active = well fitted inhibition curve with a large enough effect, not every such curve was filed as active; inconclusive = small, poorly fitted or top-dose-only effect, or another doubt; inactive = no such curve, though single readings can be large or run the other way
Target sequence (P15428 whole entry, looked up): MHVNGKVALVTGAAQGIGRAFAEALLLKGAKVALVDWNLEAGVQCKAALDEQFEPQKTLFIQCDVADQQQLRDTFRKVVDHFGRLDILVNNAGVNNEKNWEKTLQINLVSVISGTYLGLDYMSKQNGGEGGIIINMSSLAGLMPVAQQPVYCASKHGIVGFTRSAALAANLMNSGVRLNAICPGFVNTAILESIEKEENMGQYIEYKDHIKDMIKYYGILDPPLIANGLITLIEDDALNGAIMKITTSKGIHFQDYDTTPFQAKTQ
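20 nM HPGD preincubated 15 min at room temperature with compound in 50 mM Tris-HCl pH 8, 0.01% Tween 20. Started with 1 mM NAD+ and 30 uM prostaglandin E2; NADH fluorescence (360/450 nm) read 5 times over 30-s intervals, last minus first.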
LMNA splice mod: qHTS Assay for Modulators of Lamin A Splicing; HeLa LMNA splicing GFP/RFP minigene ratio, 48 h; AID 1487, 2009; actives 0.01% (n = 200,000); Potency, µM (top dose mostly 46.1 µM), most hits filed as inhibitors; active = well fitted inhibition curve with a large enough effect in the signal ratio, with a control signal flat, not every such curve was filed as active; inconclusive = small, poorly fitted or top-dose-only effect, or effect the other way, or a change in a side signal; the % refers to the signal ratio
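Read-out is the ratio of GFP to DsRed2 object intensity, acquired by 488 nm laser-scanning cytometry on HeLa lamin A-EGFP minigene reporter cells. Compound incubation 48 hrs at 37 °C in Opti-MEM with 2% FBS; DMSO 0.5% final.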
HttQ103 aggreg: qHTS Multiplex Assay to Identify Dual Action Probes in a Cell Model of Huntington: Aggregate Formation (GFP) | Potency, µM (doses to about 46.1 µM), most hits filed as inhibitors | actives 1.1% (n = 220,000) | PC12 HttQ103-GFP aggregates, Acumen cytometry, 40 h | AID 1688, 2009; also: nearly all actives have a fitted effect of over 60% in size
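Multiplexed with ATP-based cell death, this channel scores GFP aggregates in PC12 cells expressing inducible HTTex1-Q103-GFP. Induction used 100 nM tebufenozide; compounds were tested in concentration series.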
KinaseGlo FLuc: Counterscreen for Luciferase (Kinase-Glo TM) Inhibition. Luciferin 4-monooxygenase (Photuris pensylvanica), Q27757. Kinase-Glo luciferase, ATP luminescence, 8 min. Potency, µM (titrated, usually from 38.3 µM), hits mostly inhibitors. actives 0.28% (n = 200,000). AID 1379, 2008; also: nearly all actives have a fitted effect of over 60% in size
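Inhibition of Kinase-Glo luciferase light generation was assessed at 10 uM ATP in pH 7.2 imidazole buffer, with luminescence measured after eight minutes at ambient temperature.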
Hits are given with their value; . = inactive; ? = inconclusive; / = no result given; [ ] = dose if it differs, or a comment. Unless noted, calls follow the shape of the dose curve; as a rule, active = well fitted curve in the direction sought with a large enough effect; inconclusive = small, poorly fitted or top-dose-only effect, or another doubt; inactive = no such curve, though single readings can be large; an effect the other way counts as inactive or inconclusive.

SMILES | ALDH1A1 block | HTT ATP protect | HPGD inh | LMNA splice mod | HttQ103 aggreg | KinaseGlo FLuc
CCCCNC(=O)C(c1ccc(OCC(=O)OC)c(C(=O)OC)c1)N(CCc1c[nH]c2ccccc12)C(=O)CCCCCN1C(=O)NC(c2ccc(-c3ccccc3)cc2)C(C(=O)OCc2ccccc2)=C1C (configuration not stated) | / | .[10 µM] | / | / | .[9.22 µM] | /
Nc1ccc(C(=O)N(CCO)CCO)cc1 | . | .[10 µM] | / | / | .[9.22 µM] | .
Cc1ccc(C)c(NC(=S)NNC(=O)c2csc(C)c2C)c1 | . | .[0.074 µM] | . | . | . | .
CCOC(=O)N1CCN(c2ncnc3c2oc2nc(C(C)C)c4c(c23)CCC4)CC1 | 1µM | .[0.074 µM] | ? | . | . | .
NNC(=O)c1sc(-c2ccccc2)cc1N | 28µM | . | / | . | . | .
Cc1nc(SCC(=O)c2ccc(F)cc2)n[nH]1 | 4.47µM | . | 10µM | ? | . | .
Cc1cccc2cc(-c3nc4c(C)cccn4c3NCc3ccco3)c(=O)[nH]c12 | 20µM | .[10 µM] | . | . | . | .
COC(=O)C1=C(C(=O)c2ccccc2)C(c2ccccc2)n2nnnc2N1 (configuration not stated) | 28µM | . | / | . | .[9.22 µM] | .
NS(=O)(=O)c1ccc(NNC(=O)c2sccc2Cl)cc1 | / | .[10 µM] | / | / | .[9.22 µM] | /
O=C(NC(NC(=S)Nc1ccc(Cl)c(Cl)c1)C(Cl)(Cl)Cl)c1ccco1 (configuration not stated) | 7.08µM | . | . | . | . | .
CC(C)NC(=O)N1CC[C@@]2(CCCN(C(=O)c3cnccn3)C2)C1 | . | . | . | / | / | .
O=C(O)c1ccccc1-c1ccc(/C=c2\sc3nc4cc(Br)cnc4n3c2=O)o1 | 22µM | . | 32µM | . | . | .
Cc1cc(N/N=C/c2ccc(O)c(C)c2O)nc(-c2ccccc2O)n1 | . | .[10 µM] | . | ? | 15.8µM | .
CCc1cc2c(=O)[nH]c(-c3ccccn3)nc2s1 | ? | .[10 µM] | . | ? | . | .
COc1cc2c(cc1NC(=O)c1cccnc1)CCCC2 | 28µM | . | . | . | . | .
CC(c1ccon1)N(C)Cc1cn[nH]c1-c1ccc(F)cc1F (configuration not stated) | / | .[10 µM] | / | / | .[9.22 µM] | /
Cn1cccc1Cc1nnc(SCC(=O)NCc2ccco2)n1-c1ccc(F)cc1 | 12.6µM | .[10 µM] | . | . | . | .
O=C(COc1ccc([N+](=O)[O-])cc1)N(Cc1ccccc1)Cc1ccccc1 | 14µM | .[10 µM] | . | ? | . | .
CN(C)S(=O)(=O)c1ccc(NC(=O)CN2CCCc3ccccc32)cc1 | 18µM | / | / | / | . | .
CCOC(=O)c1nc(N)c(C(=O)OCC)[nH]1 | ? | . | ? | . | 3.55µM | .
COc1ccc(C(=O)c2cc3cccc(OC)c3o2)cc1 | ? | . | / | . | ? | .
Cc1csc(NC(=O)C2=NN(c3ccccc3)C(=O)CC2)n1 | . | ? | / | / | . | .
Cc1csc2c(N3CCN(C(=O)NC(C)(C)C)CC3)ncnc12 | / | .[10 µM] | / | / | .[9.22 µM] | /
Cc1ccc(Cc2cnc(N3C(=N)SC(C)C3=O)s2)cc1 (configuration not stated) | . | . | / | / | . | .
CC1=NOC(=O)/C1=C\c1ccc(-c2ccc(Br)cc2)o1 | 10µM | . | / | / | . | .
SMILES | ALDH1A1 block | HTT ATP protect | HPGD inh | LMNA splice mod | HttQ103 aggreg | KinaseGlo FLuc
CCOC(=O)C1=C(C)N(Cc2ccccc2)C(=O)NC1c1ccc(OC)cc1 (configuration not stated) | ? | . | . | . | . | .
COc1cccc(/C=N/NC(=O)c2c(-c3ccccc3)noc2C)c1 | . | . | . | . | . | .
COc1ccc(C/C(C)=N/NC(=O)c2ccc(C)cc2C)cc1 | . | . | / | . | . | .
CC1Cc2ccccc2N1C(=O)CCNS(=O)(=O)c1ccc2c(c1)CCC(=O)N2 (configuration not stated) | 16µM | . | . | . | . | .
CN(C)/C=N/C1=C(C#N)C(c2cccs2)c2ccc3ccccc3c2O1 (configuration not stated) | 0.32µM | . | / | / | . | .
COCC(=O)c1[nH]c2ccccc2c1C | 7.9µM | .[0.074 µM] | . | . | . | .
O=C(c1sc2cc([N+](=O)[O-])ccc2c1Cl)N1CCOCC1 | . | .[10 µM] | 16µM | . | . | .
CCOc1ccc(NC(=O)Nc2ccccc2C(N)=O)cc1 | . | .[10 µM] | / | / | .[9.22 µM] | 7.1µM
O=C(Nc1nc(-c2ccccc2)cs1)c1cccc([N+](=O)[O-])c1 | ? | . | . | . | ? | .
CCCNC(=O)c1ccc2c(c1)ncn2-c1cc(C)cc(C)c1 | . | . | / | / | . | .
CCCn1c2c(c(O)c(C(=O)NC)c1=O)CCCC2 | . | .[0.074 µM] | . | . | . | .
O=[N+]([O-])C(=C1Nc2ccccc2N1)/C(Cl)=C(/Cl)Br | 24µM | / | . | . | . | .
O=C(Cc1n[nH]c(=O)c2ccccc12)Nc1cccc(S(=O)(=O)N2CCCC2)c1 | / | .[10 µM] | / | / | .[9.22 µM] | /
COc1ccc(S(=O)(=O)N(C)C)cc1NCC(=O)Nc1cccc(C#N)c1 | 20µM | / | / | / | . | .
COC(=O)N1[C@H](C)C=C[C@]1(Cc1ccccc1)C(=O)NCc1ccccn1 | ? | . | . | / | / | .
COC(=O)[C@@]1(Cc2ccc(F)cc2)[C@H]2c3cc(C(=O)N4CCCC4)n(Cc4ccc(C(F)(F)F)nc4)c3C[C@H]2CN1C(=O)c1ccccc1 | . | 10µM | . | ? | . | .
O=C(c1ccc2snnc2c1)N1CCOCC1 | . | . | . | . | . | .
COC(=O)c1c(NC(=O)c2ccccc2)sc(C(=O)c2ccccc2)c1C | 14µM | . | . | ? | ? | .
Cc1ccc(S(=O)(=O)N(c2nc(N(C)C)nc(N(C)C)n2)n2cnnc2)cc1 | 5µM | . | . | . | . | .
Cc1nn(Cc2ccc(C(=O)Nc3nc4c(C)cccc4s3)o2)c(C)c1Br | . | . | ? | . | 18µM | .
